GLP-1R agonist: agonists of human GLP-1 receptor; HEK293 GLP-1R CRE-luciferase, luminescence, 4-6 h; cells express a hypersensitive GLP-1R form; actives 0.007% (n = 380,000); Potency, µM (top dose mostly 45.6 µM), usual class: activators
PTHR1 agonist: agonists of human PTHR1 parathyroid hormone receptor; Q03431; HEK293 GP2 PTHR1 cells, GloSensor cAMP luminescence, 1 h; Potency, µM (doses to about 115 µM), hits mostly activators; actives 0.075% (n = 410,000); AID 743266; also: nearly all actives have a fitted effect of over 55% in size
Target sequence (Q03431 whole entry, looked up): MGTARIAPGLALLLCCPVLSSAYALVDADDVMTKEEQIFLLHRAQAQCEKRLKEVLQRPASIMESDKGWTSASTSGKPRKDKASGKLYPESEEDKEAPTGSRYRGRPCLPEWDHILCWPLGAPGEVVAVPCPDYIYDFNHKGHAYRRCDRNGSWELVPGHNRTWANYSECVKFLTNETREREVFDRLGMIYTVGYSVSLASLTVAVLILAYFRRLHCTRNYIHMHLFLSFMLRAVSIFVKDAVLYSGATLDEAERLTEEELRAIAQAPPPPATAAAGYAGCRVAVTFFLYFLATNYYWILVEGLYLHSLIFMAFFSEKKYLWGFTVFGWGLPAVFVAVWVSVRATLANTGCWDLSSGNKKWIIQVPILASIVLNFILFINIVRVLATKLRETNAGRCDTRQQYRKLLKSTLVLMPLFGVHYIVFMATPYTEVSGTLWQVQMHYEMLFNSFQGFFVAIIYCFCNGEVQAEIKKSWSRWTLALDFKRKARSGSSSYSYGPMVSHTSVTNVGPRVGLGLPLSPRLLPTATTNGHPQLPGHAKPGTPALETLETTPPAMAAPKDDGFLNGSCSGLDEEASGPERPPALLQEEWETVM
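HEK-293-derived GP2 cells expressing PTHR1 and a GloSensor cAMP reporter, 3,000/well, plated overnight, given luciferin plus IBMX (each 0.5 mM as added) for 1 h at 37 °C, then compound for 1 h at 37 °C. Luminescence was read after 15 min at room temperature.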
GLP1R cytotox: cytotoxicity counter-screen for GLP-1 receptor inverse agonists. HEK293 cAMP-luciferase reporter cells, luminescence, 24 h. Potency, µM (series often up to 38.3 µM), hits mostly inhibitors. actives 0.13% (n = 410,000). AID 624418;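 also: loss of luciferase light is scored as toxicity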
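MLSMR compounds, 24 hr on cells at 37 deg C/5% CO2; luminescence after luciferase reagent (12 min RT). Inhibition counted as the undesired cytotoxic outcome.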
GLP1R inv ag: GLP-1 receptor (human) inverse agonism | actives 1.6% (n = 410,000) | P43220 | HEK293 GLP-1R CRE-luciferase, luminescence, 24 h; GLP-1R form is constitutively active | Potency, µM (series often up to 38.3 µM), actives largely listed as inhibitors; also: nearly all actives have a fitted effect of over 55% in size
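Readout was luciferase luminescence, measured 12 min after detection reagent at room temperature. Beforehand, GLP-1R reporter HEK293 cells had sat 12 h, then received compounds for 24 hr at 37 deg C.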
Hits are given with their value; i = inactive; ? = inconclusive; nt = no result given. Most compounds without a hit are left out; they make up all but 1.7% or so of the library. Calls follow the shape of the dose curve; as a rule, active = well fitted curve in the direction sought with a large enough effect; inconclusive = small, poorly fitted or top-dose-only effect, or another doubt; inactive = no such curve, though single readings can be large; an effect the other way counts as inactive or inconclusive.

SMILES	GLP-1R agonist	PTHR1 agonist	GLP1R cytotox	GLP1R inv ag
COc1ccc(S(=O)(=O)c2c(O)c(C)cc(NS(=O)(=O)c3ccc(Cl)cc3)c2C(C)C)cc1	i	i	i	?
COc1ccc(OC)c(C2CC(=O)Nc3c2c(=O)[nH]c2nc4ccccc4n32)c1 (stereo unspecified)	i	i	i	i
CC(C)(C)NC(=O)C(c1ccncc1)N(C(=O)Cn1nnc(-c2ccc(F)cc2)n1)c1ccccc1F (stereo unspecified)	i	i	i	i
O=C(CSc1cn(CC(=O)N2CCCCC2)c2ccccc12)Nc1ccccc1F	nt	i	i	i
O=C(NNC(=O)C1CCN(Cc2ccc(F)cc2Cl)CC1)Nc1ccc([N+](=O)[O-])cc1	i	i	i	4µM
CCc1ccc(S(=O)(=O)c2nnn3c2nc(NC2CCCC2)c2sccc23)cc1	nt	i	i	i
Oc1ccc(Br)cc1CNc1cnc2ccccc2c1	i	i	i	11µM
COc1ccc(CCNC(=O)Cn2cc(C(=O)c3ccccc3)c(=O)c3ccc(C)nc32)cc1OC	nt	i	i	i
COc1cccc(CNC(=O)Cn2c(=O)nc(-c3ccccc3F)c3cc(Cl)ccc32)c1	nt	i	i	i
O=C(Nc1ccccc1)N1CCCN(c2ccc(C(F)(F)F)cc2[N+](=O)[O-])CC1	i	i	i	7.9µM
CSc1ccc(CCNC(=O)C(C)n2c(C)c3cnn(-c4ccccc4)c(=O)c3c2C)cc1 (stereo unspecified)	nt	i	i	?
Cc1cccc(N/C=C/c2onc(C)c2[N+](=O)[O-])c1	i	i	i	i
COc1cc(C(=O)Oc2ccccc2/C=N/NC(=O)c2ccc(Cl)cc2)cc(OC)c1OC	i	i	i	2.8µM
CCOc1ccc(NC(=O)c2cnn(-c3ccc(C)c(Cl)c3)c2C2CCNCC2)cc1	i	i	?	8.9µM
Cc1cc(C)c2c(CC(=O)Nc3ccccc3C(F)(F)F)coc2c1	nt	i	i	i
Cc1cc(N2CCN(c3ccc(C(F)(F)F)cc3[N+](=O)[O-])CC2)c2ccccc2n1	i	i	?	7.9µM
CNC(=S)N1N=C(c2ccc(Br)cc2)CC1c1ccc(OC)cc1 (stereo unspecified)	i	i	i	?
Cc1cc(F)ccc1S(=O)(=O)Nc1ccccc1C(=O)Nc1ncn[nH]1	i	i	i	?
CCCNC(=O)c1c(CSc2ccc(Cl)cc2)noc1C(=O)NCc1ccccc1	i	i	i	5µM
CC(C)N1CCC2(CC1)N=C(c1ccc3c(c1)OCO3)CC(c1cc(Cl)ccc1O)N2 (stereo unspecified)	i	i	?	11µM
O=c1c2ccccc2c(C=NCCCN2CCOCC2)c(O)n1Cc1ccccc1	i	i	i	?
CNC(=S)N1N=C(c2ccc(OC)cc2)CC1c1ccc(Cl)cc1Cl (stereo unspecified)	i	i	i	?
O=C(N/N=C/c1ccccc1O)c1ccc2c(c1)OCO2	i	i	i	?
Cc1cccc(N2CCN(C(=O)c3ccc(CS(=O)c4cccc(Cl)c4)o3)CC2)c1C (stereo unspecified)	nt	i	?	1µM
O=C1c2ccccc2NC(c2ccc([N+](=O)[O-])cc2)N1O (stereo unspecified)	i	i	i	10µM
SMILES	GLP-1R agonist	PTHR1 agonist	GLP1R cytotox	GLP1R inv ag
Nc1c(Cl)ncnc1N/N=C/c1ccccn1	i	i	i	?
Cc1cccc(CN2C(=O)N/C(=C/c3cc(C)n(-c4cc(C)ccn4)c3C)C2=O)c1	i	i	i	10µM
O=C(CSc1cccc[n+]1[O-])Nc1ccccc1Oc1ccccc1	i	i	0.794µM	?
S=C(NCc1ccc(Cl)cc1)NC1CCN(Cc2ccccc2)CC1	i	i	?	3.5µM
O=C(NC(=S)Nc1ccccc1)c1cc(-c2ccccc2)nc2ccccc12	i	i	i	?
Cc1ccc(S(=O)(=O)N(Cc2ccccc2)c2ccccc2C(=O)Nc2ccccc2C(=O)NCc2ccco2)cc1	i	i	i	5µM
COc1ccc(C(=O)Nc2ccc(N3CCN(C)CC3)cc2)cc1	i	i	i	i
CC1CN(C)C(C)CC1OC(=O)C(c1ccccc1)c1ccccc1 (stereo unspecified)	i	i	i	?
Cc1ccc(S(=O)(=O)c2cn(C)c3cc(N4CCOCC4)c(F)cc3c2=O)c(C)c1	nt	i	i	i
CC(=O)c1c(C)nn(CC(=O)NC2CCCN(Cc3ccc(CC(C)C)cc3)C2)c1C (stereo unspecified)	i	i	i	11.2µM
Cc1cccc(N2CCN(C(=O)CCc3c(C)nc4ncnn4c3C)CC2)c1C	i	i	i	i
O=C(Nc1ccc(F)c(Cl)c1)c1cc(S(=O)(=O)N2CCCc3ccccc32)ccc1F	nt	i	i	?
CC(C)(C)Sc1ccc2nc3c(n2c1)CCCC3	?	i	?	10µM
COc1ccc(-c2cc(=O)oc3c4c(ccc23)OCN(Cc2ccccc2)C4)cc1	nt	i	i	i
CNC(=S)N1N=C(c2ccc(C)cc2)CC1c1cc(OC)ccc1OC (stereo unspecified)	i	i	?	10µM
CCN1CC(CN(C)Cc2cn(-c3cccc(C)c3)nc2-c2cccc(F)c2)CC1=O (stereo unspecified)	?	i	i	10µM
COc1ccc(Nc2nc(N3CCCCC3)c3ccccc3n2)cc1	i	i	?	5.6µM
Cc1ccc(N(C(=O)Cn2nnc(-c3ccc(F)cc3)n2)C(C(=O)NC(C)(C)C)c2ccncc2)cc1 (stereo unspecified)	i	45µM	i	?
CCCCOc1ccc(C(=O)Nc2ccc3c(c2)N(C(C)=O)CCC3)cc1	nt	i	i	1.1µM
CCCCN(C)CCCNC(=O)CN1C(=O)COc2ccc(S(=O)(=O)N3CCC(C)CC3)cc21	i	i	i	i
Clc1ccc(-c2nc3ccccn3c2CN2CCCCC2)cc1	i	i	?	10µM
O=C(c1ccccc1)N1N=C(c2ccc(F)cc2)CC1c1ccc(F)cc1 (stereo unspecified)	i	i	i	10µM
O=C(NCC1CC1)c1onc(CSc2ccc(F)cc2)c1C(=O)NCC1CC1	i	i	i	?
Cc1ccc(N=C2SC(C(=O)Nc3ccc(OC(F)(F)F)cc3)C(N)=C2C(=O)Nc2c(C)cc(C)cc2C)cc1 (stereo unspecified)	i	i	?	2.8µM
COC(=O)c1[nH]c2ccc(C)cc2c1NC(=O)CN1CCN(C(=O)c2ccccc2)CC1	i	i	?	i
OC1CC2CCC(C1)N2CCCN1c2ccccc2Sc2ccc(Cl)cc21 (stereo unspecified)	i	i	i	2.8µM
CCCCNC(=O)c1c(CSc2ccc(Cl)cc2)noc1C(=O)NCc1ccccc1	i	i	i	?
